High-throughput results: PubChem BioAssay, National Center for Advancing Translational Sciences (NCATS)
Hits are enriched below; roughly 10% of the tested compounds scored in any of these assays.
Pf growth 48h = inhibits P. falciparum growth in the first generation, 48 h | AID 504832 | P. falciparum luciferase growth in erythrocytes, 48 h | Potency, µM (top dose mostly 28.7 µM), for inactives: at the top dose activity change, negative = inhibition, usual class: inhibitors | 310,000 tested, 5.9% active; active = well fitted inhibition curve with a large enough effect; inconclusive = small, poorly fitted or top-dose-only effect, or another doubt; inactive = no such curve, though single readings can be large or run the other way; note: % is set by controls: 0 for no effect and ±100 for the full control effect
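Luminescence readout; reporter = integrated firefly luciferase in P. falciparum. RBC culture at 2% hematocrit, 0.1% parasitemia final, 37 C/5% CO2; decreased signal taken as growth inhibition.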
Pf growth 96h = P. falciparum growth inhibition at 96 hour, primary screen for plastid delayed-death inhibitors; P. falciparum luciferase reporter growth, 96 h; Potency, µM (doses to about 28.7 µM), inactives show at the highest dose activity change, negative = inhibition, usual class: inhibitors; 320,000 tested, 6.9% active; active = well fitted inhibition curve with a large enough effect; inconclusive = small, poorly fitted or top-dose-only effect, or another doubt; inactive = no such curve, though single readings can be large or run the other way; note: % is set by controls: 0 for no effect and ±100 for the full control effect
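Two-generation exposure (96 h) targets delayed-death phenotype. Reporter parasites carrying integrated firefly luciferase, in red cells at 2% hematocrit and 0.05% parasitemia final, kept at 37 C, 5% CO2; luminescence loss indicates inhibition.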
SARS PLP yeast = blocks SARS-CoV papain-like protease in a yeast assay | 330,000 tested, 0.19% active | AID 485353 | S. cerevisiae expressing SARS-CoV PLpro, growth rescue | Potency, µM (top dose mostly 32.9 µM), without a hit: top-dose activity, positive = growth rescue, usual class: activators; note: 0% is about no effect; nearly all actives have a fitted effect of over 55% in size
NS1 function inh = inhibitors of influenza NS1 protein function; Potency, µM (series often up to 46.1 µM), for inactives: top-dose activity, positive = more growth; 270,000 tested, 0.4% active; AID 2326; note: actives are rising curves; nearly all actives have a fitted effect of over 50% in size
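Growth recovery, yeast-based: influenza A NS1 expressed in S. cerevisiae causes slow growth, and suppressors are detected by OD600. The parent strain without NS1 is used as positive control.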
Numbers without * were called inactive; ? = inconclusive; . = no result given; [ ] = another dose, or the depositor's remark. Unless noted, calls come from the whole dose curve. Potency is the fitted concentration of half-maximal effect.

SMILES | Pf growth 48h | Pf growth 96h | SARS PLP yeast | NS1 function inh
O=C(CC1SC(N2CCCC2)=NC1=O)Nc1ccc(C(=O)NCCOc2ccccc2F)cc1 (configuration not stated) | 6% | ? | -3% | .
CC(C)CC(c1nnnn1C(C)C)N1CCN(c2ccccc2)CC1 (configuration not stated) | -4% | 0% | 15% | -11%
O=C(Nc1ccc(F)cc1F)c1ccc2nc(N3CCOCC3)sc2c1 | 80% | 12µM* | 5% | -11%
Nc1c(N(Cc2ccco2)C(=O)c2ccccc2F)c(=O)[nH]c(=O)n1Cc1ccccc1 | ? | -1% | -1% | .
CC(=O)Nc1cccc(NC(=O)c2cc(-c3cccnc3)nc3ccc(Br)cc23)c1 | 5.2µM* | ? | 12% | ?
CC(=O)c1c(C)[nH]c(C(=O)OCC(=O)N2CCc3ccccc3C2)c1C | ? | ? | -4% | .
O=C1C2=C(C(=O)c3ccccc31)C1O[C@](CCCCN3C(=O)c4ccccc4C3=O)(Cc3ccccc31)O2 | ? | ? | -5%[6.58 µM] | -35%
COc1ccc(-n2cc(CNCCCn3ccnc3)c(-c3cccc(F)c3)n2)cc1 | 1.5µM* | -13% | 0% | 2%
CC1(C)C(O)=C(c2nc3ccccc3[nH]2)C(=N)N1c1ccccc1 | ? | 8.3µM* | -1% | 7%
O=C(Nc1cccc([N+](=O)[O-])c1)c1cc2ccccc2cc1O | 5.2µM* | 1.9µM* | -6% | -22%
COc1ccc2c(c1)OC[C@H]1[C@H]2N2C(=O)c3cc(OC)c(OC)cc3NC(=O)[C@@]2(C)[C@H]1c1ccccc1 | 2.3µM* | 6.6µM* | 3% | .
C[C@@H]1CN([C@@H](C)CO)C(=O)c2cc(NC(=O)Nc3ccccc3)ccc2O[C@H]1CN(C)C(=O)Nc1cccc2ccccc12 | . | . | -6% | .
CCOc1c(Cl)cc(CNC(C)C(O)c2ccccc2)cc1OC (configuration not stated) | 1.5µM* | 22% | 2% | -4%
O=C(Cn1c(NCCO)nc2ccccc21)c1ccccc1 | 11% | 9.3µM* | -1% | 4%
O=C(CN(Cc1ccccc1Cl)C(=O)c1ccc(CN2CCOCC2)o1)NCc1ccccc1 | -14% | 6.6µM* | -1% | -7%
Cc1ccc(C(=O)Cn2c(NCCO)nc3ccccc32)cc1 | 46% | ? | ? | -3%
COCCNC(=O)c1c(N)n(Cc2ccco2)c2nc3ccccc3nc12 | 13µM* | 13µM* | -3% | 10%
NS(=O)(=O)c1ccc(CCNC(=O)CCCCCn2c(=S)[nH]c3ccc(Br)cc3c2=O)cc1 | ? | 29% | -1% | .
O=C(/C=C/c1ccc(Cl)cc1)NCc1ccco1 | -30% | ? | -3% | -20%
COc1ccc(C(C(=O)NC2CCCCC2)N(C(=O)c2ccco2)c2ccccc2C(C)=O)cc1OC (configuration not stated) | ? | 14% | 2% | -3%
Cc1ccc(NC(=O)c2ccc(Nc3c([N+](=O)[O-])cc([N+](=O)[O-])cc3[N+](=O)[O-])cc2)cc1 | 5.2µM* | 22% | 5% | 23%
O=C(NCc1ccco1)c1ccc2ccccc2n1 | 8% | 10µM* | -4% | -57%
Cc1ccc(SC(C)C(=O)N2CCN(c3ccccc3)CC2)cc1 (configuration not stated) | 27% | 8.3µM* | 18% | -27%
CN(Cc1ccccc1)C(=S)NC(=O)c1ccc(-c2ccccc2)cc1 | ? | 7.4µM* | 11% | -16%
COc1cccc(CN2CCN(C(=O)c3ccco3)CC2)c1 | 43% | 0.83µM* | 2% | 14%
SMILES | Pf growth 48h | Pf growth 96h | SARS PLP yeast | NS1 function inh
COc1ccc(-c2c(C)nn(-c3ccccc3)c2N)cc1 | . | 103% | -4% | -73%
Cc1cc(-c2ccccc2)nc(Oc2ccc(C(C)(C)C)cc2)c1S(C)(=O)=O | ? | 13µM* | -6% | 22%
COc1ccc(CN2C(=O)Cc3c2nc(N)c2c(N)nc(N4CCCCC4)c(C#N)c32)cc1 | ? | ? | 10% | 18%
COc1ccccc1-c1oc2ccccc2c1-c1ccc2cc[nH]c2c1 | 2.1µM* | ? | 1% | .
O=C(Nc1ccccc1)Nc1cc([N+](=O)[O-])ccc1F | 21% | ? | -13% | -1%
O=C(O)c1ccc(OS(=O)(=O)c2ccc(Cl)s2)cc1 | 30% | 24% | 1% | .
COc1ccc(N2CCN(C(=O)c3sc4ncn(CC(=O)N5CCCCC5C)c(=O)c4c3C)CC2)cc1 (configuration not stated) | -9% | ? | 0% | -9%
COc1ccc(C2=CC(c3ccc(OC)c(OC)c3)c3c(c4ccccc4oc3=O)O2)cc1OC (configuration not stated) | 2.6µM* | 8.3µM* | -2% | 4%
Cc1cc(NC(=O)c2ccc(Cl)cc2)ccc1NC(=O)c1ccccc1Cl | 12% | 3.7µM* | 0% | -12%
Cc1oc2c(CN3CCCCC3)c(O)ccc2c(=O)c1-c1ccc(Br)cc1 | ? | 1.2µM* | 2% | 3%
COc1ccccc1Nc1nnc(SCc2cc(=O)n3ccsc3n2)s1 | ? | 4.7µM* | 0% | .
CCCCNC(=O)C1=C(N)C(C(=O)Nc2ccc(C)c(S(=O)(=O)N3CCCCC3)c2)SC1=Nc1ccc(C)cc1C (configuration not stated) | . | 10µM* | -6% | ?
CCOC(=O)c1cc(-c2ccccc2)sc1NC(=O)CCN1C(=O)c2ccccc2C1=O | 13% | ? | 7% | -1%
CC(C)CCNC(=O)c1cc(C(=O)c2cc(Br)ccc2O)cn(CCC(C)C)c1=O | 1µM* | 0.41µM* | -6% | .
CCC(C)NC(=O)c1c(N)n(CCCOC)c2nc3ccccc3nc12 (configuration not stated) | ? | 2.3µM* | -2% | -59%
COc1ccccc1N1CCN(C2CCCN(Cc3ccc(Cl)cc3)C2)CC1 (configuration not stated) | -16% | 13µM* | -1% | 7%
Cc1ccc(C(=O)N2CCN3C(=O)c4ccccc4C23c2ccccc2)cc1 (configuration not stated) | ? | ? | 1% | -6%
Cc1sc2nc(CSC(C)C(=O)NC3(C#N)CCCCC3)[nH]c(=O)c2c1C (configuration not stated) | 0% | 0% | -4% | .
O=C(CCCCN1CCCCC1)c1ccc2c(c1)Cc1ccccc1-2 | 5.2µM* | 13% | -3% | .
C[C@H](CO)N1C[C@H](C)[C@@H](CN(C)S(=O)(=O)c2ccccc2)Oc2ccc(NS(=O)(=O)c3cccs3)cc2C1=O | . | . | -4% | .
COC(=O)[C@]1(C)N[C@H](CN(C)C(=O)Nc2ccccc2)[C@@H]2C(=O)N(C)C(=O)[C@@H]21 | . | . | -3% | .
Cc1ccc(Nc2nnc(SCC(=O)NC3CCS(=O)(=O)C3)s2)c(C)c1 (configuration not stated) | ? | 2.6µM* | -1% | .
C#CCOCCOCCOCCNc1nc(N2CCN(C(=O)[C@H](CCC(=O)O)n3cc(C(N)CO)nn3)CC2)nc(N2CCN(C(=O)[C@H](Cc3ccc(O)cc3)n3cc(C(N)CC(C)C)nn3)CC2)n1 (some centres not stated) | 44% | 44% | -3% | 5%
CC(=O)c1ccc(NC(=O)CSc2nc(N3CCOCC3)nc(N3CCOCC3)n2)cc1 | ? | 16% | 1% | 5%
CCC(CO)N=C1CC(C)(C)CC(=O)/C1=C(/O)CCCN1C(=O)c2ccccc2C1=O (configuration not stated) | 11% | -23% | 4% | .
COc1ccc(Cn2c(=O)[nH]c3cc(C(=O)N4CCN(c5ccc(C(C)=O)cc5)CC4)ccc3c2=O)cc1 | -20% | 12µM* | 5% | 13%
C#CC(N)CCC(=O)O (configuration not stated) | . | . | . | -6%
